In experiment [1] the test system is PRMT1 (protein arginine N-methyltransferase 1). The experiment in a line: PRMT1 binders on small-molecule microarrays, primary screen, biochemical, small-molecule microarray, 635 nm fluorescence (AID 1088).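 Further: binding of Prmt1 protein to compounds spotted on small-molecule microarray slides.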 The conditions noted are these: small-molecule microarray binding, higher = more signal.
A short description of experiment [2]: yeast growth modulation, basal conditions, primary screen, YJM789 clinical isolate, OD600, 24 h (AID 1089).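 Further: growth of clinical yeast isolate S. cerevisiae YJM 789 seeded 1000 cells per well; test concentration not given here.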 The conditions noted are these: S. cerevisiae YJM789 growth, higher = more signal, called active from +8 up or from −8 down.
The nature of experiment [3]: fission yeast growth modulation, primary screen, strain 972, OD600, 24 h, no modulator (AID 1090).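 Further: basal condition with compound alone and no growth modifier present; test concentration not given here.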 The following applies: S. pombe 972 growth, higher = more signal, called active from +8 up or from −8 down.
The nature of experiment [4]: S. cerevisiae growth modulation with rapamycin, primary screen, strain BY4716, OD600, 96 h (AID 1091). Further: test concentration not given here. The conditions noted are these: higher = more signal, called active from +8 up or from −8 down.
Experiment [5] concerns the target Torsin-1A-interacting protein 2 (Homo sapiens) (UniProt Q8NFQ8). The experiment can be described thus: LULL1 binders on small-molecule microarray, primary screen, cell lysate, human LULL1 lysate, 635/667 nm fluorescence (AID 1092).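 Further: probe is lysate of COS7 cells overexpressing human LULL1; score merges per-feature 667 nm fluorescence with signal-to-noise.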 The following applies: hLULL1 lysate binding, 635 nm fluorescence, higher = more signal.
Experiment [6] in a line: E. coli growth modulation, two-sided OD650, primary screen, E. coli filamentation project, strain DRC41, 24 h (AID 1093).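 Further: MC1000 strain lacking acrAB efflux and sulA so SOS filamentation is blocked; test concentration not given here.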 The conditions noted are these: OD650, 24 h, higher = more signal, called active from +8 up or from −8 down.
Experiment [7] is described as follows: small-molecule microarray binders of probe aLefty2, primary screen, biochemical, biotinylated probe, 635/667 nm fluorescence (AID 1094).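 Further: score merges spot fluorescence near 667 nm with spot signal-to-noise ratio.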 The conditions noted are these: higher = more signal.
In experiment [8] the test system is Noggin (protein binding on small-molecule microarray). The experiment in a line: Noggin binders on small-molecule microarray, primary screen, biochemical, 635/667 nm fluorescence (AID 1095).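 Further: score merges 667 nm feature fluorescence with signal to noise over triplicate slides.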 The conditions noted are these: 635 nm fluorescence, higher = more signal.
The target of experiment [9] is Neurogenic locus notch homolog protein 3 (Homo sapiens) (UniProt Q9UM47). The experiment in a line: NOTCH3 binders on small-molecule microarray, primary screen, biochemical, 635/667 nm fluorescence (AID 1096). The following applies: NOTCH3 binding, 635 nm fluorescence, higher = more signal.
Experiment [10] in a line: small-molecule microarray binders of probe aEGFR, primary screen, biochemical, biotinylated probe, 635/667 nm fluorescence (AID 1097).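 Further: probe is a biotinylated anti-EGFR antibody binding compounds printed on slides; score combines fluorescence near 667 nm and signal to noise of each spot.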 The conditions noted are these: higher = more signal.
For experiment [11], the system named is Plasmodium falciparum Sir2 (PF13_0152, Sir2A). The experiment in a line: pfSir2 binders on small-molecule microarrays, primary screen, biochemical, small-molecule microarray, 635 nm fluorescence (AID 1098).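 Further: score merges spot fluorescence intensity with its signal-to-noise ratio.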 The conditions noted are these: small-molecule microarray binding, fluorescence 635 nm; higher = more signal.
Experiment [12] in a line: small-molecule microarray binders of probe aDKK1, primary screen, biochemical, biotinylated probe, 635/667 nm fluorescence (AID 1099).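 Further: score merges 667nm spot fluorescence with signal to noise across triplicate slides; reference of the scale not given here.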 The following applies: higher = more signal.
Experiment [13] can be described thus: small-molecule microarray binders of probe aCHRDL2, primary screen, biochemical, biotinylated probe, 635/667 nm fluorescence (AID 1100). The following applies: higher = more signal.
The nature of experiment [14]: splicing luciferase reporter signal modulators, primary screen, spliceosome inhibition project, cell-based, HEK293, splice +/- reporter (AID 1101).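 Further: HEK293 cells carrying a splicing-competent luciferase reporter gene; test concentration not given here.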 The following applies: luminescence, 24 h, higher = more signal, called active from +8 up or from −8 down.
Experiment [15] addresses Fibroblast growth factor 10 (Homo sapiens) (UniProt O15520). The experiment can be described thus: FGF10 binders on small-molecule microarrays, primary screen, biochemical, small-molecule microarray, 635 nm fluorescence (AID 1102). The conditions noted are these: FGF10 binding, fluorescence 635 nm, higher = more signal.
Experiment [16] relates to glycogen synthase kinase-3 (GSK3A per assay name; protocol says GSK3B). The experiment in a line: GSK3 binders on small-molecule microarrays, primary screen, biochemical, small-molecule microarray, 635 nm fluorescence, GSK3A (AID 1103). Further: the record names both GSK3A and GSK3B. The conditions noted are these: small-molecule microarray binding, fluorescence 635 nm; higher = more signal.
Experiment [17] deals with Epidermal growth factor receptor (Homo sapiens) (UniProt P00533). The experiment can be described thus: EGFR binders on small-molecule microarrays, primary screen, biochemical, small-molecule microarray, 635 nm fluorescence (AID 1104).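 Further: score merges 667 nm emission intensity with spot signal to noise over triplicate slides.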 The following applies: EGFR binding, higher = more signal.
The target of experiment [18] is Follistatin-related protein 3 (Homo sapiens) (UniProt O95633). The experiment can be described thus: FSTL3 binders on small-molecule microarrays, primary screen, biochemical, small-molecule microarray, 635 nm fluorescence (AID 1105).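 Further: score merges emission near 667 nm and signal to noise per printed spot across three slides.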 The following applies: FSTL3 binding, higher = more signal.
In experiment [19] the target is Dickkopf-related protein 1 (Homo sapiens) (UniProt O94907). The experiment in a line: DKK1 binders on small-molecule microarrays, primary screen, biochemical, small-molecule microarray, 635 nm fluorescence scan (AID 1106).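 Further: score merges emission near 667 nm with signal to noise over three replicate slides.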 The following applies: DKK1 binding, higher = more signal.
Experiment [20] relates to Inhibin beta A chain (activin A). The experiment can be described thus: INHBA (activin A) binders on microarrays, primary screen, biochemical, small-molecule microarray, 635 nm fluorescence scan (AID 1107).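 Further: mouse activin A protein probed at 4.33 µg/mL on printed slides; score merges bound-protein fluorescence near 667 nm with spot signal-to-noise.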 The following applies: small-molecule microarray binding, higher = more signal.

Active and inactive are the calls of the source.

The text below walks through data of PubChem BioAssay.

Chain of Torsin-1A-interacting protein 2 (Homo sapiens) (Q8NFQ8 whole entry, looked up): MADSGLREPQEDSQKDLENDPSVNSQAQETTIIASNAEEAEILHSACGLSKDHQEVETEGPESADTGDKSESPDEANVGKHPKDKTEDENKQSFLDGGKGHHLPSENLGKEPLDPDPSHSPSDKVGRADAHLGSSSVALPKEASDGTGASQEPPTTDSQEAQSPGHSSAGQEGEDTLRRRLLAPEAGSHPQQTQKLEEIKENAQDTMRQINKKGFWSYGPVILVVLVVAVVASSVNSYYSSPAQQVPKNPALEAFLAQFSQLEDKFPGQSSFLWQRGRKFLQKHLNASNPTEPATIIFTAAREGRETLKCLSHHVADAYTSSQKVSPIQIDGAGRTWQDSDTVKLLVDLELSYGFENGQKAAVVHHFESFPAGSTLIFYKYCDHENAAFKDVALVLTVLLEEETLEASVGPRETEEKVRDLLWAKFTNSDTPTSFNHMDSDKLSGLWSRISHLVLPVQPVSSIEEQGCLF
Chain of Fibroblast growth factor 10 (Homo sapiens) (O15520 whole entry, looked up): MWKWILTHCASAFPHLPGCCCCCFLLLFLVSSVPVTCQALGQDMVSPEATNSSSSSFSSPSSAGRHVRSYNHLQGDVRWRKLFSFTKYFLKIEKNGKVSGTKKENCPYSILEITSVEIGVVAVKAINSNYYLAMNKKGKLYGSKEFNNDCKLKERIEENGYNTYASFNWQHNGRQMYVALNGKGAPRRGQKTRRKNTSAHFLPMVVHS
Chain of Dickkopf-related protein 1 (Homo sapiens) (O94907 whole entry, looked up): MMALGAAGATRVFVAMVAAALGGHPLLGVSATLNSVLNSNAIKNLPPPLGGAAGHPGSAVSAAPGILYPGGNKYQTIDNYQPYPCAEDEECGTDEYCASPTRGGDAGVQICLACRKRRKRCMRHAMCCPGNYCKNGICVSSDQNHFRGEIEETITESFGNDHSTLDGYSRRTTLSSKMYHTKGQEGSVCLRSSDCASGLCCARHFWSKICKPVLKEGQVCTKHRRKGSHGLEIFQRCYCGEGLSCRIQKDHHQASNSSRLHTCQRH
Chain of Epidermal growth factor receptor (Homo sapiens) (P00533 whole entry, looked up): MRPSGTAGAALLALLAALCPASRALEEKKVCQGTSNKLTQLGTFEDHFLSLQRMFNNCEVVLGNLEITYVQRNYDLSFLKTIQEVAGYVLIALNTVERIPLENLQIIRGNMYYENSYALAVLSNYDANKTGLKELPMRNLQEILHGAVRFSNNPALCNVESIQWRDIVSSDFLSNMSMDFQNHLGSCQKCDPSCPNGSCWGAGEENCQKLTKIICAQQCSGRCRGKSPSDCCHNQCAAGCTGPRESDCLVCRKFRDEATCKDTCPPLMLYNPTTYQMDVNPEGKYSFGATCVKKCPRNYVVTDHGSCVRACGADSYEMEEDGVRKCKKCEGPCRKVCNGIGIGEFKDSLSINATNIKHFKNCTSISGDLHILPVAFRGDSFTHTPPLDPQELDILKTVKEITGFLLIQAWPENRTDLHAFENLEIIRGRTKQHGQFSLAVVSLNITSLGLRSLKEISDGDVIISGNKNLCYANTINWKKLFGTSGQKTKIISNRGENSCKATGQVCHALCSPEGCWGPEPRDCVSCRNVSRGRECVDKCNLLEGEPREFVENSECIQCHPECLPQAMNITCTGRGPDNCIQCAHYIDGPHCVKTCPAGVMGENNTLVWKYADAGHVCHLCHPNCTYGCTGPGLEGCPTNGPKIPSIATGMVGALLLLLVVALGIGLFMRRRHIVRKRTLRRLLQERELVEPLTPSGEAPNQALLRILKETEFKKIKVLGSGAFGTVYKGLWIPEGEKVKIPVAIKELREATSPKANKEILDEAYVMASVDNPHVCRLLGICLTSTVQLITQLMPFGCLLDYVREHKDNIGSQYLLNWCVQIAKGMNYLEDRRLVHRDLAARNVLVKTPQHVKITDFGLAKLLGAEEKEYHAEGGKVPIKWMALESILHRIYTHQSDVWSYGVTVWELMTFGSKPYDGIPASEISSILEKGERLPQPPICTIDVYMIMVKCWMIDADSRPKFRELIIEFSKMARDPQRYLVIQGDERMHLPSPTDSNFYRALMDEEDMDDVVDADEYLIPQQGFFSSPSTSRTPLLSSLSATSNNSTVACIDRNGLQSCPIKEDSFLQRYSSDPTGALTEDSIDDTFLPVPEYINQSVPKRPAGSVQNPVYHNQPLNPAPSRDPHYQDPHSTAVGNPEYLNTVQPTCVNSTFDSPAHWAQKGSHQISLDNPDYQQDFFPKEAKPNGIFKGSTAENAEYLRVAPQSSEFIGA
Chain of Neurogenic locus notch homolog protein 3 (Homo sapiens) (Q9UM47 whole entry, looked up): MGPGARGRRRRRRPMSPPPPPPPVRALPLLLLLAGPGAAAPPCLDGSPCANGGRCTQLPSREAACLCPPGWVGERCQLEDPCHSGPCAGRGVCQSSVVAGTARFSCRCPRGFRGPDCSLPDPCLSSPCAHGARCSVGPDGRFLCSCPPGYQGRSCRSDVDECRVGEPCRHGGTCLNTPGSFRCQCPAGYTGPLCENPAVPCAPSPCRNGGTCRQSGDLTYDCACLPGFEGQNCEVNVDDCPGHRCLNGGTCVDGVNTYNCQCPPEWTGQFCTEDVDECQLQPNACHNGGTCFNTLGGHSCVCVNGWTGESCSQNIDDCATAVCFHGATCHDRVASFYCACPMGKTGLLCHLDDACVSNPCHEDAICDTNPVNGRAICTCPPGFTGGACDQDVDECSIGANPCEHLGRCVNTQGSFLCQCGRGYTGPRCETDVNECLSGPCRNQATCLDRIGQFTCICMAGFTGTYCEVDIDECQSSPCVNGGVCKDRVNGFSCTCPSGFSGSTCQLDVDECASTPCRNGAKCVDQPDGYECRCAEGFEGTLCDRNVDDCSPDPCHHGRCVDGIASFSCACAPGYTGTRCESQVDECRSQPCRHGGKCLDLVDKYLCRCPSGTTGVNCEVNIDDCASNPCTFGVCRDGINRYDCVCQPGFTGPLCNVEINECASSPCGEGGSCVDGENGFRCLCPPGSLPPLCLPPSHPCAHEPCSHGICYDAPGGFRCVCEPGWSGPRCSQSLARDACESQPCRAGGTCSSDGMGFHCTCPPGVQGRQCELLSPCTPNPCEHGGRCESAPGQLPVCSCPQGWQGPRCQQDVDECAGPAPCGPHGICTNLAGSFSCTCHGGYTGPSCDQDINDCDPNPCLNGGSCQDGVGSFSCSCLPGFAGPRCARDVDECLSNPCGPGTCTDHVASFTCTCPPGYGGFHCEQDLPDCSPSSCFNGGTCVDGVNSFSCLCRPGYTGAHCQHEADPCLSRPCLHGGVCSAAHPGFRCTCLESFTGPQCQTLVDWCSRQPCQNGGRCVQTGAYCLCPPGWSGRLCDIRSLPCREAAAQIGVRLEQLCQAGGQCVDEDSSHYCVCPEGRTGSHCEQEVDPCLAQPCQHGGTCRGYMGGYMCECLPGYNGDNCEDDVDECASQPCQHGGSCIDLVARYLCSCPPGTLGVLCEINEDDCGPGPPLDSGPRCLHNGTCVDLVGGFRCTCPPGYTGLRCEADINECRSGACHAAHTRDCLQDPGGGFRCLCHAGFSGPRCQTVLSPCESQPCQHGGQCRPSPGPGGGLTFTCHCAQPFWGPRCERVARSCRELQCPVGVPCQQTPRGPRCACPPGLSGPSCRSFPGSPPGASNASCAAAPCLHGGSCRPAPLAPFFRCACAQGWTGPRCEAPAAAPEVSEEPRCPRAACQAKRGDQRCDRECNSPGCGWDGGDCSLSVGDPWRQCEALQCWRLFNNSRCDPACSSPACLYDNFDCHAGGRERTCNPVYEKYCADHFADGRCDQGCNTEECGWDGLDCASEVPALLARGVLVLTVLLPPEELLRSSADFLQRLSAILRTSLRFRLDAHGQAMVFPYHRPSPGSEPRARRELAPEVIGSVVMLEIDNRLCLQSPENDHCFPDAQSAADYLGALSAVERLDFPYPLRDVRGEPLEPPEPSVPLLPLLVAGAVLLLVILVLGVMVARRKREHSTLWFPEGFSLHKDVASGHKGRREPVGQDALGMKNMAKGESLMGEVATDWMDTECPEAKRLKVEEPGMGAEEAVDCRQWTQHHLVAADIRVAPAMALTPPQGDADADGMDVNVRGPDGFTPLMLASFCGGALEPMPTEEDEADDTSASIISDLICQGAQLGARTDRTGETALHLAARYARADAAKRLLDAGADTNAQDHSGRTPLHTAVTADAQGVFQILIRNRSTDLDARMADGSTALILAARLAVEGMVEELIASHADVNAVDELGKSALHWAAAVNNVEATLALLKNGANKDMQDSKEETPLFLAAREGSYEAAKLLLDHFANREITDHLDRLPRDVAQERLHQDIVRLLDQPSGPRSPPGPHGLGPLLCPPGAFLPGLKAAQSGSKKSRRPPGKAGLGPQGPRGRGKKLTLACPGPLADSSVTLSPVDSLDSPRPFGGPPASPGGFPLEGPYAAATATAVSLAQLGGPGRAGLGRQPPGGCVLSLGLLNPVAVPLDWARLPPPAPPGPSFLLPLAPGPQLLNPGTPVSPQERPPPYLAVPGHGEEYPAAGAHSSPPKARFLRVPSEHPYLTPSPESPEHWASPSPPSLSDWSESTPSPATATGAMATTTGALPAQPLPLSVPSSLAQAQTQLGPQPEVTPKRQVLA
Chain of Follistatin-related protein 3 (Homo sapiens) (O95633 whole entry, looked up): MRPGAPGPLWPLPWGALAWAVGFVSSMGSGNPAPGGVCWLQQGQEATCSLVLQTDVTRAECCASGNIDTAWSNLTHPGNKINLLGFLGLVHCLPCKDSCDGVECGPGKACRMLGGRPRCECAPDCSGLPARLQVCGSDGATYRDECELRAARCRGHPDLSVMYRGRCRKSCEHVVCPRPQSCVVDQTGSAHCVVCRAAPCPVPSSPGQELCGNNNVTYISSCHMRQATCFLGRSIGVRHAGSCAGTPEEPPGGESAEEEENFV

`CC1CC/C=C\[C@H]2OC34C=CCN(c5ccc6ccccc6c5)C(=O)[C@H]3N(C(CO)C(C)C)C(=O)[C@@H]4C2C(=O)O1` (stereo not given in full): the composite z-score was 0.445 in experiment [1]; 1.76 in experiment [5]; -0.0313 in [7]; -0.0033 in [8]; 0.135 in experiment [9]; -0.126 in experiment [10]. Besides, the composite z-score was 0.675 in experiment [11]; -0.305 in experiment [12]; 0.623 in experiment [13]; -0.209 in experiment [15]; -0.176 in experiment [16]; -0.56 in [17]. For the same compound, the composite z-score in experiment [18] is -0.163; in [19] it was -0.495; in experiment [20] it was 1.2. The z-score in [2] is -1.03 (inactive); in experiment [3] it was -1.55 (inactive); in experiment [4], -0.797 (inactive); in experiment [6] it was -0.578 (inactive); in experiment [14], 6.6e-05 (inactive).

Turning to `C=C(C(=O)CC[C@H](OC(=O)c1cccnc1)c1cccc(OCCO)c1)C(C)C`, the composite z-score in experiment [1] is 1.03; in experiment [5], 0.391; in [7] it was -0.017; in experiment [8], -0.367; in experiment [9], -0.424; in experiment [10], -0.0238. Further, the composite z-score is 1.24 in experiment [11]; -0.061 in experiment [12]; 0.125 in experiment [13]; -0.64 in [15]; -0.418 in [16]; -0.792 in experiment [17]. Further, the composite z-score is -1.05 in experiment [18], -0.878 in [19] and 1.16 in [20]. Further, the z-score in experiment [2] was 0.865 (inactive); in [3], 0.167 (inactive); in experiment [4], 1.1 (inactive); in experiment [6] it was 0.483 (inactive); in experiment [14], 1.76 (inactive).

Turning to `C[C@]1(C(=O)O)c2ccccc2C(=O)N(Cc2ccccc2)[C@H]1c1ccc(CO)cc1`, the composite z-score in [1] was -1.68; in experiment [5], -0.884; in experiment [7], 0.119; in experiment [8], -1.51; in experiment [9] it was -1.9; in experiment [10] it was -0.288. In addition, the composite z-score in experiment [11] is 1.51; in [12], 0.44; in experiment [13], 1.11; in experiment [15] it was -1.97; in experiment [16], -1.83; in experiment [17], -1.63. The composite z-score in experiment [18] is -1.38; in experiment [19], -1.64; in experiment [20] it was 0.463. Further, the z-score in [2] was 1.09 (inactive); in [3], 0.468 (inactive); in experiment [4] it was 1.37 (inactive); in [6], 0.651 (inactive); in experiment [14], -0.602 (inactive).

In the case of `C=C[C@H](COC(C)=O)NS(=O)(=O)c1ccc(Br)cc1`, the composite z-score in experiment [1] is -0.0232; in experiment [5], -0.0639; in experiment [7], -0.0598; in experiment [8], 0.0055; in experiment [9], -0.564; in experiment [10], -0.227. Besides, the composite z-score in [11] is 0.786; in experiment [12] it was -0.247; in experiment [13], -0.272; in experiment [15] it was -0.28; in experiment [16], -0.384; in experiment [17], 0.141. The composite z-score in experiment [18] came to 0.128; in [19] it was 0.516; in experiment [20], 0.294. Also, the z-score in [2] was 0.0313 (inactive); in [3], -1.4 (inactive); in experiment [4], -0.124 (inactive); in experiment [6], 0.506 (inactive); in experiment [14], 0.485 (inactive).

As for `COC(=O)C(CC#Cc1ccc2c(c1)[C@]1(C(=O)N2)[C@H](C(=O)O)[C@H]2C(=O)O[C@H](c3ccccc3)[C@H](c3ccccc3)N2[C@@H]1c1ccccc1OCCO)C(=O)OC`, the composite z-score amounted to 1.54 in experiment [1]; 3.04 in experiment [5]; 0.396 in [7]; 1.27 in experiment [8]; 1.15 in experiment [9]; 0.103 in experiment [10]. Besides, the composite z-score in [11] worked out at 1.58; in experiment [12] it was 0.485; in [13], 0.327; in experiment [15], 1.19; in experiment [16] it was 1.31; in [17], 0.384. For the same compound, the composite z-score worked out at 1.06 in experiment [18], 0.337 in experiment [19] and 0.194 in experiment [20]. Moreover, the z-score in experiment [2] is 1.93 (inactive); in experiment [3], 0.324 (inactive); in [4] it was -1.17 (inactive); in [6], -0.972 (inactive); in experiment [14] it was 0.78 (inactive).
